Reference: PubChem BioAssay AID1063 (University of Pittsburgh Molecular Library Screening Center, 2008)
The whole screen tested about 200,000 compounds, of which about 18,000 (9%) were called active. Rule as the data show it: active = inhibition above about 50%; inactive = the rest. Many of the other results were omitted from the sample, so actives are more common in it than they were.

Assay: antileishmanial activity against promastigotes – primary screen (AID 1063);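 also: promastigotes grown with compound for 44 hours at 28 °C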
Conditions: Leishmania major promastigotes, resazurin fluorescence viability; at 10 µM; active compounds read high
With `COc1cc(Cn2c(N)c(C(=O)NCc3ccco3)c3nc4ccccc4nc32)cc(OC)c1OC` the inhibition was 100% (active).
In the case of `NC(=O)Cn1cc(C(=O)c2ccccc2F)c2ccccc21`, the inhibition is reported as -6.3% (inactive).
In the case of `O=C(CN1CCCC1=O)NCCc1ccccc1`, the inhibition is reported as -2.62% (inactive).
In the case of `Cc1cc(/C=C2/C(=O)NC(=O)N(Cc3ccco3)C2=O)c(C)n1-c1ccc(C(=O)O)cc1`, the inhibition is reported as -6.68% (inactive).
In the case of `CCOC(=O)C(O)(c1ccc(N=Cc2ccccc2O)c(C)c1)C(F)(F)F` (stereo not given), the inhibition is reported as -7.14% (inactive).
For `O=C1NC(=O)N(c2ccccc2)C(=O)/C1=C/c1ccc([N+](=O)[O-])s1`, the inhibition was 93.8% (active).
For `CN(C)C(=O)Oc1cc(=O)n2c3c(cccc13)CCC2`, the inhibition was 23.7% (inactive).
With `CN1CCC(N(C)Cc2cccnc2)CC1` the inhibition was -2.3% (inactive).
For `Cc1c(C(=O)O)cccc1-n1c(C)cc(/C=C2\C(=O)NC(=O)N(c3ccc4c(c3)OCO4)C2=O)c1C`, the inhibition was 2.09% (inactive).
For `CCc1nnc(NS(=O)(=O)c2ccc(N=Cc3c(O)n(-c4ccccc4)c(=O)[nH]c3=O)cc2)s1`, the inhibition was -1.81% (inactive).
In the case of `COC(=O)C(c1ccccc1)N1CCCCCC1` (stereo not given), the inhibition is reported as -3.28% (inactive).
For `CC(Cc1cccs1)NCc1ccc(Cl)cc1` (stereo not given), the inhibition was 37.3% (inactive).
With `CN1CCN(Cc2ccc(OC(F)(F)F)cc2)CC1` the inhibition was 90.4% (active).
For `N[C@@H](Cc1c[nH]c2ccccc12)c1nnc(SCc2c(F)cccc2Cl)o1`, the inhibition was -1.59% (inactive).
In the case of `O=C(O)CCn1cc(C=C2C(=O)NC(=S)NC2=O)c(-c2cccc(Br)c2)n1`, the inhibition is reported as -7.24% (inactive).
With `CC(C)CN1CCN(Cc2ccccc2C(F)(F)F)CC1CCO` (stereo not given) the inhibition was 1.28% (inactive).
In the case of `CN(C)CC1CCCCC1OC(=O)c1ccc(Cl)c(Cl)c1` (stereo not given), the inhibition is reported as 56.1% (active).
With `O=c1[nH]c(=S)n(C2CC2)c(O)c1/C=N/N1CCOCC1` the inhibition was -5.26% (inactive).
In the case of `c1cc2c(cc1CCNC1CCCCCC1)OCO2`, the inhibition is reported as 95.2% (active).
With `O=c1[nH]c(=O)n(-c2ccccc2)c(O)c1C=NC12CN3CN(CN(C3)C1)C2` the inhibition was -6.09% (inactive).
For `Fc1ccc(N2CCN(Cc3ccc4c(c3)OCO4)CC2)cc1`, the inhibition was 44.5% (inactive).
In the case of `Cc1ccc(-c2cc(C(=O)N3CCC4(CC3)OCCO4)no2)cc1`, the inhibition is reported as 3.46% (inactive).
With `O=C1NC(=O)N(c2ccc(F)cc2)C(=O)/C1=C/c1ccc2c(c1)CCCN2Cc1ccccc1` the inhibition was 7.8% (inactive).
In the case of `CNC(=S)N/N=C1\C2CN3CCN(C2)CC1(c1ccccc1)C3`, the inhibition is reported as -5.87% (inactive).
For `Cc1ccc(-n2c(-c3ccc([N+](=O)[O-])cc3)nc3ccccc3c2=O)cc1`, the inhibition was 0.86% (inactive).
For `CCN(CC)P(=O)(Oc1cccc(C)c1)N(CC)CC`, the inhibition was 22.5% (inactive).
With `O=C(COc1ccc2ccccc2c1)N1CCN(Cc2ccncc2)CC1` the inhibition was 44.3% (inactive).
For `CNP1(NC)=Nc2nn(-c3ccccc3)c(N)c2C(c2ccccc2)=N1`, the inhibition was -6.36% (inactive).
With `CC[N+]1(C)CCCC(OC(=O)C(O)(c2ccccc2)c2ccccc2)C1` (stereo not given) the inhibition was -2.17% (inactive).
For `COc1cccc(N2C(=O)NC(=O)/C(=C\c3ccc([N+](=O)[O-])s3)C2=O)c1`, the inhibition was 93.6% (active).
For `CC(c1ccccc1)(c1ccccc1)c1ccncc1`, the inhibition was 19.2% (inactive).
In the case of `CN(C)C(=O)NC(O)C(Cl)(Cl)Cl` (stereo not given), the inhibition is reported as -1.83% (inactive).
In the case of `CCC(=O)CC(c1ccc([N+](=O)[O-])cc1)c1c(O)c2ccccc2oc1=O` (stereo not given), the inhibition is reported as -15.5% (inactive).
With `COc1ccc(NC(=O)N2CCC3(CC2)OCCO3)c(OC)c1` the inhibition was -0.24% (inactive).
For `OC(Cn1c2ccccc2c2ccccc21)C[n+]1ccccc1` (stereo not given), the inhibition was 1.49% (inactive).
With `COc1ccc(-c2nn(CCC#N)cc2C(=O)O)cc1` the inhibition was -0.84% (inactive).
For `CN1C2C=C(N(C(=O)c3ccc(Cl)cc3)c3ccccc3)CC1CC2` (stereo not given), the inhibition was -6.27% (inactive).
For `CC(=NCc1ccc2c(c1)OCO2)c1c(O)[nH]c(=O)[nH]c1=O`, the inhibition was -2.64% (inactive).
In the case of `COC(=O)C(O)(c1ccc(NC(=O)c2ccco2)c(OC)c1)C(F)(F)F` (stereo not given), the inhibition is reported as -2.15% (inactive).
In the case of `Cc1ccsc1C(=O)C1CCCN(Cc2ccc(O)cc2)C1` (stereo not given), the inhibition is reported as 83.9% (active).
In the case of `CC(C)(C)c1ccc(CN2C(=O)CN=C(c3ccccc3)c3ccccc32)cc1`, the inhibition is reported as 97.3% (active).
With `Cc1ccc(-c2nn(CCC#N)cc2C(=O)O)cc1C` the inhibition was -5.5% (inactive).
With `Cc1cc(C=C2C(=O)NC(=O)NC2=O)c(C)n1-c1ccncc1` the inhibition was 0.48% (inactive).
With `CCCCC(=O)N/N=C/c1c(O)n(CC)c(=S)n(CC)c1=O` the inhibition was -5.9% (inactive).
For `COc1ccc(C2N3CC(C)(C)CN23)cc1` (stereo not given), the inhibition was -5.78% (inactive).
In the case of `CCNc1nc2[nH]c(=O)c3c(c2s1)OC(N)=C(C#N)C3c1cccs1` (stereo not given), the inhibition is reported as 56.6% (active).
For `O=C(OCCN1CCOCC1)C1(c2ccccc2)CCCC1`, the inhibition was 1.57% (inactive).
In the case of `CCOC(=O)C1(CCc2ccccc2)CCN(Cc2ccco2)CC1`, the inhibition is reported as 9% (inactive).
In the case of `N#CC1=C(N)Oc2c(c(=O)oc3ccccc23)C1c1ccccc1OC(=O)c1cccs1` (stereo not given), the inhibition is reported as 8.6% (inactive).
In the case of `CCOC(=O)C1(Cc2ccc(Cl)cc2)CCN(C(C)CCn2cccn2)CC1` (stereo not given), the inhibition is reported as 80.9% (active).
For `O=C(CCN1CCCCC1)NCC(=O)Nc1ccc(Br)cc1C(=O)c1ccccc1`, the inhibition was 91.4% (active).
For `O=[N+]([O-])c1ccc(C2C3C(c4ccccc4)=NC4(CCCCC4)N32)cc1` (stereo not given), the inhibition was 19.8% (inactive).
For `C[C@@]1([C@@H](NP(=O)(c2ccccc2)c2ccccc2)c2ccccc2)C[C@H]1CCO`, the inhibition was -1.91% (inactive).
In the case of `COc1cc(-n2c(=S)[nH]c3ccc(C)cc3c2=O)c(Cl)cc1Cl`, the inhibition is reported as 43.6% (inactive).
With `Cc1cccc2c(CCN)c[nH]c12` the inhibition was 0.35% (inactive).
With `O=C(C1CC(=O)N(C2CCCC2)C1)N1CCC2(CC1)OCCO2` (stereo not given) the inhibition was -6.1% (inactive).
In the case of `O=C(Cc1ccccc1)N1CCN(C2CCCCCC2)CC1`, the inhibition is reported as 64.8% (active).
With `C[N+]1(C)CCOC(O)(c2ccc(-c3ccc(C4(O)C[N+](C)(C)CCO4)cc3)cc2)C1` (stereo not given) the inhibition was 20.9% (inactive).
In the case of `CN1CCN(C(=S)SCC(=O)Nc2ccc(Cl)cc2C(=O)c2ccccc2)CC1`, the inhibition is reported as 8.25% (inactive).
For `OC1/C(=C/c2ccc(C(F)(F)F)cc2)N2CCC1CC2` (stereo not given), the inhibition was 0.72% (inactive).
